Reference: the antibiotic and cytotoxicity screens of Wong et al. (2023)
Screen size: about 39,000 compounds; about 1,500 (3.8%) were called active. What follows is part of a selection rich in actives, with near analogues and random picks from the rest.

System: HSkMC (human skeletal muscle cells)
Assay: cytotoxicity call (relative viability < 0.9)
Conditions: 10 µM

With Cc1ccc2c(c1)/C(=C/c1ccncc1)c1cc3ccccc3nc1-2 as the compound, how does the cytotoxicity call read?
Its cytotoxicity call is “inactive”.

For C[C@H](CO)N1C[C@H](C)[C@@H](CN(C)C(=O)Nc2cccc3ccccc23)OCCCC[C@H](C)Oc2ccc(NC(=O)NC3CCCCC3)cc2C1=O, which cytotoxicity call is on record?
The cytotoxicity call was “active”.

CO[C@@H]1[C@H](O[P@@](=O)(OC[C@H]2O[C@@H](n3cnc4c(N)ncnc43)C[C@@H]2O)SCOC(=O)OC(C)C)[C@@H](CO)O[C@H]1n1ccc(=O)[nH]c1=O was tested. Which cytotoxicity call did it give?
Its cytotoxicity call is “inactive”.

With O=C(N[C@@H]1CC=CC[C@H](CC(=O)N(CCO)Cc2ccccc2)C(=O)NC[C@H](c2ccccc2)OC1=O)OCC1c2ccccc2-c2ccccc21 as the compound, how does the cytotoxicity call read?
The cytotoxicity call was “inactive”.

For C[C@H]1CN([C@@H](C)CO)C(=O)c2cc(NC(=O)Nc3ccc(C(F)(F)F)cc3)ccc2O[C@H]1CN(C)Cc1ccc(Oc2ccccc2)cc1, which cytotoxicity call is on record?
The cytotoxicity call was “active”.

Cc1ccc(C(=O)Nc2ccc(Oc3cc4cnn(C)c4cc3-c3cn[nH]c3)c(F)c2)c(=O)n1-c1ccc(F)cc1 was tested. Which cytotoxicity call did it give?
The cytotoxicity call was “active”.

How did the cytotoxicity call turn out when CS(=O)(=O)Nc1ccc2c(c1)[C@@H]1C[C@@H](CC(=O)NCc3ccc(-c4ccccc4)cc3)O[C@@H](CO)[C@@H]1O2 was run?
The cytotoxicity call was “active”.

For COc1ccc(S(=O)(=O)N(C)C[C@@H]2Oc3ccc(NC(=O)Nc4cccc(C(F)(F)F)c4)cc3CC(=O)N([C@@H](C)CO)C[C@@H]2C)cc1Cl, which cytotoxicity call is on record?
The cytotoxicity call was “active”.

For C=CC[C@@H](CC(=O)N(CCO)Cc1ccccc1)C(=O)N[C@H](COC(=O)[C@@H](CC=C)Cc1ccc(F)cc1)c1ccccc1, which cytotoxicity call is on record?
Its cytotoxicity call is “inactive”.

C[C@@H]1CCCCO[C@@H](CN(C)C(=O)Nc2ccc3c(c2)OCO3)[C@@H](C)CN([C@@H](C)CO)C(=O)c2cc(NC(=O)NC3CCCCC3)ccc2O1 was tested. Which cytotoxicity call did it give?
The cytotoxicity call was “inactive”.

Which cytotoxicity call does the source give for C[C@@H]1CN([C@@H](C)CO)C(=O)c2cc(NC(=O)C3CC3)ccc2O[C@@H]1CN(C)C(=O)NC1CCCCC1 here?
Its cytotoxicity call is “inactive”.

With C[C@@H]1CN([C@H](C)CO)C(=O)c2cc(NC(=O)Cn3cnnn3)ccc2O[C@@H]1CN(C)S(C)(=O)=O as the compound, how does the cytotoxicity call read?
The cytotoxicity call was “inactive”.

With Cc1nnc(=O)[nH]c1NNc1ccccc1 as the compound, how does the cytotoxicity call read?
Its cytotoxicity call is “inactive”.

COc1ccccc1C#Cc1cnc2c(c1)C(=O)N([C@H](C)CO)C[C@H](C)[C@@H](CN(C)C(=O)CC1CC1)O2 was tested. Which cytotoxicity call did it give?
Its cytotoxicity call is “inactive”.

How did the cytotoxicity call turn out when C[C@H](O)C#Cc1cnc2c(c1)C(=O)N([C@@H](C)CO)C[C@H](C)[C@H](CN(C)C(=O)CN1CCOCC1)O2 was run?
Its cytotoxicity call is “inactive”.

Which cytotoxicity call does the source give for O=C(C[C@H]1C[C@H]2c3cc(NS(=O)(=O)c4ccccc4)ccc3O[C@H]2[C@H](CO)O1)NCC(F)(F)F here?
The cytotoxicity call was “inactive”.

For c1ccc([C@@H]2Oc3ccccc3[C@@H]3Oc4ccccc4C[C@@H]23)cc1, which cytotoxicity call is on record?
The cytotoxicity call was “inactive”.

How did the cytotoxicity call turn out when C[C@H](CO)N1C[C@H](C)[C@@H](CN(C)C(=O)Nc2ccc(F)cc2)Oc2c(NS(=O)(=O)c3cn(C)cn3)cccc2C1=O was run?
The cytotoxicity call was “inactive”.

How did the cytotoxicity call turn out when COCC(=O)N1CC[C@]2(CC1)CN([C@@H](CO)c1[nH]c3cc(ccc3c12)OC)S(=O)(=O)C was run?
The cytotoxicity call was “inactive”.

For C[C@@H]1CN([C@H](C)CO)C(=O)c2cc(NS(=O)(=O)c3cccs3)ccc2O[C@@H]1CN(C)S(=O)(=O)c1cccs1, which cytotoxicity call is on record?
Its cytotoxicity call is “inactive”.

For CO[C@@H]1CN(C)C(=O)c2cc(NC(=O)C3CCOCC3)ccc2OC[C@@H](C)N(Cc2cccnc2)C[C@@H]1C, which cytotoxicity call is on record?
Its cytotoxicity call is “inactive”.

How did the cytotoxicity call turn out when CCS(=O)(=O)N1C[C@]2(CN(C2)C(=O)Nc2ccc3c(c2)OCO3)c2c(n(c3cc(ccc23)OC)C)[C@H]1CO was run?
Its cytotoxicity call is “inactive”.

Which cytotoxicity call does the source give for CO[C@@]12[C@@H]3N[C@@H]3CN1C1=C(C(=O)C(N)=C(C)C1=O)[C@@H]2COC(N)=O here?
The cytotoxicity call was “active”.

Which cytotoxicity call does the source give for COc1ccc(CN(C)C[C@@H]2OCCCC[C@H](C)Oc3ccc(NC(=O)Nc4cccc5ccccc45)cc3C(=O)N([C@@H](C)CO)C[C@@H]2C)cc1 here?
The cytotoxicity call was “active”.

With COc1ccc(NC(=O)Nc2ccc3c(c2)C(=O)N([C@H](C)CO)C[C@@H](C)[C@H](CN(C)S(=O)(=O)c2c(C)noc2C)OCCCC[C@@H](C)O3)cc1 as the compound, how does the cytotoxicity call read?
The cytotoxicity call was “inactive”.

C[C@@H]1CN([C@H](C)CO)C(=O)c2cc(NC(=O)Nc3ccccc3)ccc2O[C@@H](C)CCCCO[C@@H]1CN(C)Cc1ccc(Cl)c(Cl)c1 was tested. Which cytotoxicity call did it give?
The cytotoxicity call was “inactive”.

Which cytotoxicity call does the source give for COc1ccc2c3c([nH]c2c1)[C@@H](CO)N(Cc1ccccc1)C[C@]13CCN(CC1)C(=O)Nc1cccc(c1)F here?
Its cytotoxicity call is “inactive”.

Which cytotoxicity call does the source give for O=C(C[C@@H]1C[C@@H]2c3cc(NC(=O)C4CCOCC4)ccc3O[C@@H]2[C@@H](CO)O1)NCc1ccc2c(c1)OCO2 here?
The cytotoxicity call was “inactive”.

How did the cytotoxicity call turn out when COc1ccc(NC(=O)Nc2ccc3c(c2)CC(=O)N([C@H](C)CO)C[C@H](C)[C@H](CN(C)Cc2ccc(Cl)c(Cl)c2)O3)cc1 was run?
The cytotoxicity call was “inactive”.

How did the cytotoxicity call turn out when C[C@H](CO)N1C[C@H](C)[C@H](CN(C)Cc2ccc(Cl)c(Cl)c2)Oc2ccc(NC(=O)NC3CCCCC3)cc2CC1=O was run?
Its cytotoxicity call is “inactive”.

With C[C@H]1CN([C@@H](C)CO)C(=O)c2cccc(NC(=O)Nc3ccc(C(F)(F)F)cc3)c2O[C@H]1CN(C)Cc1ccccc1 as the compound, how does the cytotoxicity call read?
The cytotoxicity call was “inactive”.

With COC(=O)c1c2oc(c1C(=O)OC)C(=O)N[C@H](Cc1ccccc1)Cn1cc(nn1)[C@@H](Cc1ccccc1)NC(=O)N[C@H](COC(=O)NCCCCCC(=O)NO)CC2 as the compound, how does the cytotoxicity call read?
Its cytotoxicity call is “inactive”.

How did the cytotoxicity call turn out when C[C@H](CO)N1C[C@H](C)[C@@H](CN(C)Cc2ccc(Cl)c(Cl)c2)Oc2c(NC(=O)Nc3ccc4c(c3)OCO4)cccc2C1=O was run?
The cytotoxicity call was “active”.

With Cc1ccc(S(=O)(=O)N2C[C@@H](O)COC[C@H]3O[C@@H](CC(=O)N[C@@H]4CCN(Cc5ccccc5)C4)CC[C@@H]32)cc1 as the compound, how does the cytotoxicity call read?
Its cytotoxicity call is “inactive”.

For CCCNC(=O)C[C@@H]1CC[C@H]2[C@H](COc3ccc(NS(=O)(=O)c4ccccc4C)cc3C(=O)N2C)O1, which cytotoxicity call is on record?
Its cytotoxicity call is “inactive”.

With C[C@@H]1CN([C@H](C)CO)C(=O)Cc2cc(NC(=O)Cn3cnnn3)ccc2O[C@@H]1CN(C)C(=O)Nc1ccc(C(F)(F)F)cc1 as the compound, how does the cytotoxicity call read?
The cytotoxicity call was “inactive”.

For O=C(C[C@H]1CC[C@@H]2[C@H](COC[C@H](O)CN2C(=O)Nc2cccc(Cl)c2)O1)NCCCN1CCOCC1, which cytotoxicity call is on record?
The cytotoxicity call was “inactive”.

COc1ccc(S(=O)(=O)N(C)C[C@@H]2Oc3ncc(C#CC(C)(C)O)cc3C(=O)N([C@H](C)CO)C[C@@H]2C)cc1 was tested. Which cytotoxicity call did it give?
The cytotoxicity call was “inactive”.

How did the cytotoxicity call turn out when C[C@H](CO)N1C[C@H](C)[C@H](CN(C)S(C)(=O)=O)Oc2ccc(NS(=O)(=O)c3ccc(F)cc3)cc2C1=O was run?
The cytotoxicity call was “inactive”.

C[C@@H]1CN([C@H](C)CO)C(=O)Cc2cc(NS(=O)(=O)c3ccccc3)ccc2O[C@@H]1CN(C)Cc1ccc(Cl)c(Cl)c1 was tested. Which cytotoxicity call did it give?
Its cytotoxicity call is “active”.

How did the cytotoxicity call turn out when C[C@@H]1CN([C@H](C)CO)C(=O)Cc2cc(NS(=O)(=O)c3cn(C)cn3)ccc2O[C@H]1CN(C)S(=O)(=O)c1ccc(F)cc1 was run?
Its cytotoxicity call is “inactive”.

Which cytotoxicity call does the source give for Cc1noc(C)c1S(=O)(=O)Nc1ccc2c(c1)C(=O)N([C@H](C)CO)C[C@H](C)[C@@H](CN(C)Cc1ccc(C(F)(F)F)cc1)OCCCC[C@@H](C)O2 here?
The cytotoxicity call was “inactive”.

Which cytotoxicity call does the source give for O=C1CSC(/N=C/c2ccccc2O)=NN1 here?
Its cytotoxicity call is “active”.

CCSc1cccc2cccnc12 was tested. Which cytotoxicity call did it give?
Its cytotoxicity call is “inactive”.
